Screening results deposited in PubChem BioAssay by National Center for Advancing Translational Sciences (NCATS).
BCR signal inh: qHTS Assay to Find Inhibitors of Chronic Active B-Cell Receptor Signaling | hit rate 0.05% among 340,000 | AID 493014, 2011 | Potency, µM (titrated, usually from 46.1 µM), inactives show top-dose activity change, negative = inhibition, most hits filed as inhibitors | ABC-DLBCL IkBa-CBG/CBR reporter, luminescence ratio, 4 h; active = well fitted inhibition curve with a large enough effect in the signal ratio, with a control signal flat, not every such curve was filed as active; inconclusive = small, poorly fitted or top-dose-only effect, or effect the other way, or a change in a side signal; the % refers to the signal ratio;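 also: potency is read from the fitted curve at half-maximal effect; plate controls were basal doxycycline-induced cells for no effect and cells given 10 µM MG132 for full effect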
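TMD8 ABC-DLBCL cells carrying doxycycline-inducible green luciferase fused to IkappaBalpha plus unfused red luciferase were exposed to compounds (up to 46 uM) for 4 hrs at 37C. Activity came from the overlap-corrected green/red luminescence ratio.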
TSHR antagonist: Antagonists of the Thyroid Stimulating Hormone Receptor: HTS campaign. Thyrotropin receptor (Homo sapiens), P16473. TSHR-expressing cells, TSH-stimulated cAMP HTRF, 2 h; active compounds read low. activity change, negative = inhibition, % at 11.5 µM. hit rate 0.2% among 330,000. AID 504810, 2011;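 active = activity change below a set negative limit, meaning inhibition stronger than a set level, cut at about -70% in these data; inconclusive = activity change between two set negative limits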; also: % is scaled to controls: 0 for no effect and ±100 for the full control effect
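Freshly harvested TSHR cells receive pin-tooled compound, then EC80 TSH at 4nM final. After 2 hours at 37 deg C, antibody in lysis buffer and cAMP-d2 are added; 30 minutes at ambient temperature precede the HTRF read.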
S-ASM inh: Inhibitors of Secretory Acid Sphingomyelinase (S-ASM): qHTS; Sphingomyelin phosphodiesterase (Homo sapiens), P17405; placental ASM, HMU-PC fluorogenic substrate, 60 min; Potency, µM (series often up to 57.5 µM), for inactives: at the top dose activity change, negative = inhibition, hits mostly inhibitors; hit rate 0.006% among 340,000; active = well fitted inhibition curve with a large enough effect; inconclusive = small, poorly fitted or top-dose-only effect; inactive = no such curve, though single readings can be large or run the other way; also: potency is read from the fitted curve at half-maximal effect
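HMU-PC0 cleavage (9 uM final) by human placental ASM, 60 min at 37 °C following 10 min compound exposure at RT; stopped at pH 10, fluorescence Ex 386/Em 447 nm.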
Six1-Eya2 inh: qHTS Assay for Inhibitors of the Six1/Eya2 Interaction. Homeobox protein SIX1 (Homo sapiens) + Protein phosphatase EYA2 (Homo sapiens), …. AlphaScreen GST-Six1/His-Eya2 binding, biochemical; active compounds read low. activity change, % (test concentration not listed). hit rate 0.56% among 360,000; also: % is scaled to controls: 0 for no effect and ±100 for the full control effect
Target sequence (O00167 whole entry, looked up): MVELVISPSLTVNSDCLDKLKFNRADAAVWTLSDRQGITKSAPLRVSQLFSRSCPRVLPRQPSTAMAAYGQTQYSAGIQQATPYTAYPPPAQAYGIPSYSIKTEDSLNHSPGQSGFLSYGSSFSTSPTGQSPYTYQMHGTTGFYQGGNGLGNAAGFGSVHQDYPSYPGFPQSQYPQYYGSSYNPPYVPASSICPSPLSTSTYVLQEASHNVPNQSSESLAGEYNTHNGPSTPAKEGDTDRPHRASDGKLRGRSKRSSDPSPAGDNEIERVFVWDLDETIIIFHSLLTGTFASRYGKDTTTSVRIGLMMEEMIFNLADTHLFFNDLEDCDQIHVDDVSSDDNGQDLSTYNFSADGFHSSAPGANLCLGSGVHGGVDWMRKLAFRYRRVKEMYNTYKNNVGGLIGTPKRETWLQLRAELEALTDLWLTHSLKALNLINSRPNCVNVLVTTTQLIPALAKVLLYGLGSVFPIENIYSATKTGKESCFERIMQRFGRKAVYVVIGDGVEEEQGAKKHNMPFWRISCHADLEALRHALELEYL
Target sequence (Q15475 whole entry, looked up): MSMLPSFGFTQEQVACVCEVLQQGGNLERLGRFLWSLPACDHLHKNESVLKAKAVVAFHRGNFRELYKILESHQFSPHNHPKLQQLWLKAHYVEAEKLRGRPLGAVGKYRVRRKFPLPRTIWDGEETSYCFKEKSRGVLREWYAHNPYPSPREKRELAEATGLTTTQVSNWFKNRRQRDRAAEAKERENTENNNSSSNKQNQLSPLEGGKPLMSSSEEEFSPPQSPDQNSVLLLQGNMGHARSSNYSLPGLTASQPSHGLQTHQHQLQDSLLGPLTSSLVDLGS
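Six1/Eya2 binding was read as AlphaScreen signal after compounds were pinned into GST-Six1 plus His-tagged Eya2 (5X stock 250/500 nM) in pH 8.0 Tris/NaCl/TCEP buffer, beads added, then incubated 1 h, 37 C, dark.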
CtBP-E1A blk: qHTS Assay for Inhibitors of the CtBP/E1A Interaction; CtBP / adenovirus E1A interaction (AlphaScreen); AlphaScreen GST-E1A/His-CtBP binding, 1536-well; active compounds read low; activity change, % (no concentration beside the values); hit rate 0.49% among 340,000; also: % is scaled to controls: 0 for no effect and ±100 for the full control effect
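Steps: dispense buffer (Tris pH 8.0, NaCl 300 mM, TCEP 1 mM, BSA, Tween 20); add 5X protein mix (GST-E1A, His-CtBP, 125 nM each); pin 23 nL compound; 2 h at 37 °C, dark; add 5X beads (50 ug/mL); 1 h; read.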
* = called active by the depositor; ? = inconclusive; · = not tested or not shown. Sampled rows, rich in hits. Any-hit rate of the full collection: about 0.85%. Rule as the data show it, unless noted: active = activity change below about -65%; inconclusive = mostly about -30% to -63%; inactive = weaker than that.

SMILES | BCR signal inh | TSHR antagonist | S-ASM inh | Six1-Eya2 inh | CtBP-E1A blk
NS(=O)(=O)c1ccc(Nc2nc(-c3ccc(O)cc3O)cs2)cc1 | 5% | 1 | -13% | -67* | -80*
COc1cccc(NC(=O)CSc2nccn2C2CCCC2)c1 | 4% | · | · | · | ·
O=S(=O)(Nc1ccc(O)c(Sc2nc3ccccc3s2)c1)c1cccc2ccccc12 | ? | -88* | -17% | -14 | -4
S=c1sscc1-c1ccccc1 | · | · | -3% | -70* | -81*
CCN(CC)c1ccc(/C=N\N2CCN(Cc3ccc(C)cc3)CC2)cc1 | -8% | -19 | 1% | -66* | ?
Cc1ccc(/C=C/C(=O)c2nc3ccccc3[nH]2)cc1 | 13µM* | -18 | 5% | 2 | -1
COc1ccc(CC(N)c2csc(Nc3cc(NCc4ccco4)ncn3)n2)cc1 (stereo not drawn) | · | · | · | -65* | -74*
O=C(N/N=C/c1cc([N+](=O)[O-])ccc1O)c1c[nH]c2ccccc12 | -1% | -7 | -2% | -86* | -78*
COc1cc(OC)cc(-n2nnnc2SCC(=O)NC2CCCC2)c1 | -2% | -6 | -1% | 4 | 1
Clc1ccccc1CSc1nc(NCCc2ccccc2)c2ccccc2n1 | 16% | · | · | · | ·
Cc1ccc(C(=O)Oc2ccc(/C=C3\C(=N)N4N=C(N5CCOCC5)SC4=NC3=O)cc2)cc1 | 19% | -10 | -23% | -88* | ?
Cc1cccc(-c2ccc3ncnc(N(C)Cc4ccco4)c3c2)c1 | ? | -6 | · | · | ·
COc1ccc(NC(=O)c2c(NCc3cccc(F)c3)sc3c2CCC3)c(OC)c1 | -3% | · | · | · | ·
O=C(Nc1ccc(Cl)cc1)c1cc2c(cc1O)[nH]c1ccccc12 | 17% | -110* | 424% | -2 | 11
CCOc1ccc2c(c1)-c1c(ssc1=S)C(C)(C)N2C | ? | -11 | -13% | ? | -71*
O=C(NCC(c1cccs1)S(=O)(=O)c1cccs1)c1ccc(Cl)cc1 (stereo not drawn) | -4% | · | · | · | ·
O=C(CNc1cccc2ccccc12)N/N=C/c1ccc(OC(=O)/C=C/c2ccco2)cc1 | -6% | -8 | -8% | ? | -79*
NS(=O)(=O)c1ccc(NC(=S)Nc2ccc(S(=O)(=O)N3CCCC3)cc2)cc1 | 1% | 12 | 0% | 8 | -4
COc1ccc(NC(=O)c2nc(S(=O)(=O)Cc3cccc(C)c3)ncc2Cl)c(OC)c1 | ? | -80* | 2% | 2 | ·
Cc1ccccc1CS(=O)(=O)c1ncc(Cl)c(C(=O)Nc2ccc(F)cc2)n1 | ? | -74* | 0% | -10 | ·
O=C(CSc1ncccn1)N1CCc2ccccc2C1 | -7% | 20 | -9% | 7 | ·
CCc1ccc(NC(=O)CSc2nc(=O)n(Cc3ccncc3)c3c2CCC3)cc1 | 1% | · | · | · | ·
Cc1ccc(S(=O)(=O)Nc2cccnc2Oc2ccc(Cl)cc2)cc1 | 8% | -28 | 2% | 6 | 8
COc1ccc(CC(=O)NNC(=O)c2ccccn2)cc1 | 2% | 22 | -1% | ? | -74*
Cn1ccnc1SCC(=O)c1ccc(Cl)cc1 | 18µM* | 11 | 3% | -1 | 6
SMILES | BCR signal inh | TSHR antagonist | S-ASM inh | Six1-Eya2 inh | CtBP-E1A blk
Nc1nc2ncc(C(=O)c3cc(Cl)cc(Cl)c3O)cc2s1 | 6% | -15 | 9% | ? | -72*
Cc1ccc(/C=C/C(=O)Nc2nc3ccccc3[nH]2)cc1 | 7% | 6 | -1% | 1 | 6
CCOC(=O)c1c(C)[nH]c(C)c1S(=O)(=O)N1CCC(C(=O)NCc2ccc(OC)cc2)CC1 | 0% | · | · | · | ·
O=C(O)c1ccc(S(=O)(=O)/N=C2\C=C(Nc3ccccc3F)C(=O)c3ccccc32)cc1 | ? | ? | 13% | ? | -76*
CNc1cncc(-c2cccc(NS(C)(=O)=O)c2)n1 | · | · | · | ? | -67*
COc1cc(C(=O)NCc2nnc(SCC(=O)Nc3nc4ccccc4s3)o2)cc(OC)c1OC | ? | 40 | -6% | -26 | -14
COc1ccc(Oc2coc3cc(OC(=O)/C=C/c4ccccc4)ccc3c2=O)cc1 | 0% | 5 | 3% | -26 | ?
Cc1c(C(=O)Nc2cccc(Cl)c2)sc2nc3n(c(=O)c12)N=C(c1cccc(Br)c1)CS3 | -21% | · | · | · | ·
Oc1ccc(CN2CCc3ccccc3C2)c2cccnc12 | · | · | 2% | -94* | -95*
CC(=O)Oc1c(I)cc(I)cc1C(=O)Nc1ccc(Cl)cc1 | ? | -106* | -7% | 1 | -6
COc1ccccc1CNC(=O)C1CCN(C2=NS(=O)(=O)C(c3ccc(C)c(C)c3)=C2C)CC1 | -5% | · | · | · | ·
N/C(=N\NC(=O)Nc1ccc(Cl)cc1)c1ccccn1 | ? | 2 | -1% | ? | -76*
CCn1ccc2c(OCC(=O)Nc3ccc(OC)cc3OC)cccc2c1=O | 19% | · | · | · | ·
Nc1ccc2nc(N)sc2c1 | · | · | -2% | 4 | 0
CCN(CC)c1ccc2cc(-c3nc4ccccc4[nH]3)c(=O)oc2c1 | 8% | -8 | 28% | 22 | 5
Cc1ccc(-c2csc(NC(=O)c3ccc(C)o3)n2)cc1 | 4% | -18 | -19% | -1 | -8
Cc1ccc(S(=O)(=O)NCC2CCC(C(=O)NCCc3ccc(Cl)cc3)CC2)cc1 (stereo not drawn) | 13% | · | · | · | ·
O=S(=O)(O)c1cc(Cl)cc(N=Nc2ccc(O)cc2O)c1O | · | · | ? | -92* | -90*
Oc1c(CN2CCOCC2)ccc2ccccc12 | 9% | -6 | 5% | -7 | -1
O=C(NCCC1=CCCCC1)C1CCN(S(=O)(=O)c2cccc3cccnc23)CC1 | 6% | -4 | 2% | 0 | 0
O=C(NCc1ccccc1Cl)C(=O)NCC(c1cccs1)S(=O)(=O)c1ccccc1 (stereo not drawn) | 5% | · | · | · | ·
COc1ccc(CNC(=O)C(=O)Nc2c3c(nn2-c2ccccc2)CSC3)cc1 | 11% | · | · | · | ·
COc1cc(NC(=O)c2cccs2)c(OC)cc1NC(=O)c1cccs1 | · | · | 22% | -23 | -18
COc1ccc(Nc2nc(-c3cccs3)nc3ccccc23)cc1S(=O)(=O)N1CCOCC1 | · | · | -5% | ? | -67*
Cc1cc(C)c(NC(=O)CSc2ccnc(=O)[nH]2)c(C)c1 | -1% | · | · | · | ·
Cc1nnc(N/N=C/c2ccc(Br)cc2)n1N | ? | 10 | -4% | 1 | ?
